# PMC5540273 (PLoS ONE, 2017)
# Experiments:
# [1] = test system: PRKG1
# [2] = test system: RPS6KA4(Kin.Dom.1-N-terminal)
# [3] = test system: RIOK3
# [4] = test system: RIPK1
# [5] = test system: RIPK4
# [6] = test system: ROCK1
# [7] = test system: ROCK2
# [8] = test system: RPS6KA5(Kin.Dom.1-N-terminal)
# 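Note: kd values determined as follow-up on hits from a single-replicate KINOMEscan panel screen.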
smiles,measurement,setting,value
C[C@@H]1CCN(C(=O)CO)C[C@@H]1N(C)c1ncnc2[nH]ccc12,Kd,[1],> 10000 nM
same,Kd,[2],> 10000 nM
Nc1nc(-c2ccc3c(N)n[nH]c3c2)cc(N2CCC[C@@H](C(=O)Nc3ccccc3)C2)n1.O=C(O)C(F)(F)F.O=C(O)C(F)(F)F [GSK2288359],Kd,[3],570 nM
Nc1nccc2scc(-c3ccc4c(c3)CCN4C(=O)Cc3cc(F)ccc3F)c12 [GSK2587663],Kd,[4],570 nM
O=C(Nc1ccccc1F)NC1CCN(c2ccnc(Nc3ccc(F)cc3)n2)C1 (stereo not shown) [GSK1379722],Kd,[5],> 10000 nM
Cl.Cl.c1ccc(-c2cc3ccncc3cc2OC2CCNCC2)cc1 [GSK1122999],Kd,[6],130 nM
same,Kd,[7],180 nM
NC(=O)c1sc(-n2cnc3ccccc32)cc1OCc1ccccc1F [GSK1024306],Kd,[6],460 nM
same,Kd,[7],470 nM
Fc1cccc(COc2ccc(Nc3ncnc4sc(-c5ccc[nH]5)cc34)cc2Cl)c1 [GW707818],Kd,[8],> 10000 nM
